# BAZ2B inh – blocks human BAZ2B; Q9UIF8; AlphaScreen BAZ2B-H3K14Ac peptide displacement; Potency, µM (doses to about 114 µM), without a hit: top-dose activity change, negative = inhibition, hits mostly inhibitors; hit rate 4.4% among 360,000; also: potency is read from the fitted curve at half-maximal effect; % is scaled to controls: 0 for no effect and ±100 for the full control effect; nearly all actives have a fitted effect of over 60% in size
#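 BAZ2B 50 nM plus b-H3(5-23)K14Ac 50 nM, PBS pH 7.4/0.01% Tween-20, 30 min RT; compound added (max 110 uM), 30 min RT; streptavidin donor/Ni-chelate acceptor beads 10 ug/mL final, 20 min dark; AlphaScreen read.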
# Six1-Eya2 inh – inhibitors of human Six1/Eya2 interaction | Q15475+O00167 | AlphaScreen GST-Six1/His-Eya2 binding, biochemical; active compounds read low | activity change, % (concentration not given with the values) | hit rate 0.56% among 360,000; in the data active = activity change below about -65%; inconclusive = mostly about -30% to -63%; also: % is scaled to controls: 0 for no effect and ±100 for the full control effect
# Target sequence (O00167 whole entry, looked up): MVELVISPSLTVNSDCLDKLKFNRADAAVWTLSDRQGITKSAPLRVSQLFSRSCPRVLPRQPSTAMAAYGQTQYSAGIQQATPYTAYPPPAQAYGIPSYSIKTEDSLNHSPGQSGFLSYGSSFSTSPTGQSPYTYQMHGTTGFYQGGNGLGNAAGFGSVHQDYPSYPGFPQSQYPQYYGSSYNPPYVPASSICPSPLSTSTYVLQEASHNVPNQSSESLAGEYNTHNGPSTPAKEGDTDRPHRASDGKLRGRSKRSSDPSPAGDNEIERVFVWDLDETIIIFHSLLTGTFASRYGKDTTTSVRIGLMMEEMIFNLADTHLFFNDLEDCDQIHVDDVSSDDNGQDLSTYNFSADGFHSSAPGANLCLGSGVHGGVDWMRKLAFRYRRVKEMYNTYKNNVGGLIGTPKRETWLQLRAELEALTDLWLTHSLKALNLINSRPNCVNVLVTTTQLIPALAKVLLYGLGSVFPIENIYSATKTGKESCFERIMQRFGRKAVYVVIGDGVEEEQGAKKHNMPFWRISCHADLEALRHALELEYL
# Target sequence (Q15475 whole entry, looked up): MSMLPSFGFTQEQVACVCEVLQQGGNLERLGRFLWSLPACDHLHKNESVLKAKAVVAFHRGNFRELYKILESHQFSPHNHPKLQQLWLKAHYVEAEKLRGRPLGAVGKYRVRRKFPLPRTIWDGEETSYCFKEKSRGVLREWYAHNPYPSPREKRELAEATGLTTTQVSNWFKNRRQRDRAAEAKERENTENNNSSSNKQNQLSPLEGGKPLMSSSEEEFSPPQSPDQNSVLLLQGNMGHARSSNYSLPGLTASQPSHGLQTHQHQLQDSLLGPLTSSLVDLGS
#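 GST-Six1 + His-Eya2 (5X stock: 250/500 nM); Tris pH 8.0, 300 mM NaCl, 0.05% BSA, 0.02% Tween 20; GSH donor/Ni acceptor beads; 1 h 37 °C dark; AlphaScreen readout.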
# G9a block – inhibitors of human histone lysine methyltransferase G9a; Q96KQ7; G9a H3K9 monomethylation, AlphaScreen, 2 h; Potency, µM (doses to about 102 µM), for the others: at the top dose activity, negative = inhibition, hits mostly inhibitors; hit rate 8.8% among 350,000; AID 504332; also: potency is read from the fitted curve at half-maximal effect; % is scaled to controls: 0 for no effect and ±100 for the full control effect; nearly all actives have a fitted effect of over 75% in size
#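 Using a bead-based AlphaScreen, monomethylated H3K9 product from 2 h room-temperature reactions (G9a 20 nM, peptide 500 nM, SAM 20 uM) was detected with 0.5 ug/mL rabbit anti-H3K9me1 antibody.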
# HP1b binding inh – blocks HP1-beta chromodomain binding to methylated histone tails; P83916; AlphaScreen HP1-beta / biotin-H3K9me3 peptide binding; Potency, µM (series often up to 114 µM), for inactives: at the highest dose activity change, negative = inhibition, actives largely listed as inhibitors; hit rate 0.56% among 390,000; also: potency is read from the fitted curve at half-maximal effect; nearly all actives have a fitted effect of over 70% in size
#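 Compound inhibition of the preformed complex between 50 nM HP1-beta and 50 nM biotinylated H3K9me3 peptide was read by AlphaScreen. Buffer was PBS pH 7.4 with 0.01% Tween-20. Incubations ran 30 min at room temperature, with 10 ug/mL donor/acceptor beads.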
# CtBP-E1A inh – CtBP/E1A binding inhibition; AlphaScreen GST-E1A/His-CtBP binding, 1536-well; active compounds read low; activity change, % (test concentration not listed); hit rate 0.49% among 340,000; AID 651724; in the data active = activity change below about -65%; inconclusive = mostly about -30% to -63%; also: % is scaled to controls: 0 for no effect and ±100 for the full control effect
#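 Steps: dispense buffer (Tris pH 8.0, NaCl 300 mM, TCEP 1 mM, BSA, Tween 20); add 5X protein mix (GST-E1A, His-CtBP, 125 nM each); pin 23 nL compound; 2 h at 37 °C, dark; add 5X beads (50 ug/mL); 1 h; read.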
# JMJD2A Tudor inh – inhibitors of human JMJD2A Tudor domain | AlphaScreen JMJD2A-Tudor / H3K4me3 peptide binding | AID 504339 | O75164 | hit rate 4.4% among 390,000 | Potency, µM (highest dose often 114 µM), without a hit: at the highest dose activity change, negative = inhibition, actives largely listed as inhibitors; also: potency is read from the fitted curve at half-maximal effect; % is scaled to controls: 0 for no effect and ±100 for the full control effect; nearly all actives have a fitted effect of over 50% in size
# * = called active by the depositor; ? = inconclusive; . = no result shown; [ ] = remark or other dose. A selection: hits, their analogues and other compounds. The true share with any hit is near 10%. Unless noted, calls follow the shape of the dose curve; as a rule, active = well fitted inhibition curve with a large enough effect; inconclusive = small, poorly fitted or top-dose-only effect; inactive = no such curve, though single readings can be large or run the other way.
SMILES,BAZ2B inh,Six1-Eya2 inh,G9a block,HP1b binding inh,CtBP-E1A inh,JMJD2A Tudor inh
Cc1ccc(SCc2nc(-c3ccc(C(=O)NCc4ccccc4Cl)cc3)oc2C)cc1,-6%,.,5%[59 µM],44%,.,3%
COc1ccc(-c2ccc(C(=S)N3CCN(C(C)=O)CC3)o2)cc1,?,-12,6.3µM*,?,-3,?
CN(N)C(=S)Nc1ccc(Cl)cc1,-31%,1,16µM*,36%,0,1%
CCOC(=O)CCP(=O)(O)C(O)c1ccccc1 (stereo not given),1%,0,18%[59 µM],8%,1,50µM*
C=CCNCCCCOc1ccc(Br)cc1C,79µM*,16,2.5µM*,?,2,2.5µM*
O=C(CSc1nc2sc3c(c2c(=O)n1-c1ccccc1)CCCC3)N/N=C/c1ccccc1C(=O)O,?,-1,79µM*,15%,3,?
COc1ccc(NC(=O)CSc2nnc(C3CC3)n2C)cc1,2%,-1,-7%,6%,-18,10µM*
O=C(Cn1ccn(-c2ccc(F)c(F)c2)c(=O)c1=O)NCc1ccccc1,-2%,.,-1%[59 µM],23%,.,-11%
Cc1c(Cl)cccc1NC(=O)CNS(=O)(=O)c1cccs1,2%,.,8%[59 µM],29%[57 µM],.,-1%
O=C(CC1OCC2CCCN2C1=O)Nc1ccc([N+](=O)[O-])cc1 (stereo not given),2%,-4,8.9µM*,37%,-3,-7%
O=C(O)CCNc1ccc(NCCC(=O)O)c2c1C(=O)c1ccccc1C2=O,11µM*,-85*,13µM*,14µM*,.,22µM*
CCN(CC)c1ccc2cc(-c3nc(-c4cccs4)no3)c(=O)oc2c1,45%,.,38%[59 µM],63%,.,13%
COc1cccc(Nc2nnc(-c3cc4ccc(O)cc4oc3=O)s2)c1,-32%,.,2%[59 µM],39%,.,-19%
COc1ccc(N2CCN(CCCNC(=O)c3ccc4nc(CCc5ccccc5)oc4c3)CC2)cc1,32µM*,.,?,-16%[57 µM],.,22µM*
CCOC(=O)c1c(OCC)[nH]c2c1cc(O)c1ccccc12,50µM*,?,?,?,?,50µM*
Cc1nc(-c2ccc3c(c2)OCCO3)cs1,-16%,8,32µM*,8%,5,-11%
Cc1ccc(SCC(=O)Nc2ccc(N3CCOCC3)cc2)cc1,-20%,1,-27%,13%,.,-7%
CCn1c(C(C)NC(=O)c2cccs2)n[nH]c1=S (stereo not given),-5%,3,13µM*,9%,14,7.1µM*
CCOC(=O)c1[nH]c2ccccc2c1N=CN(C)C,.,6,.,11%,-1,-8%
CCS(=O)(=O)N1CCc2cc(C(=O)Nc3cc([N+](=O)[O-])ccc3C)ccc21,?,.,?,4%,.,?
CC(C)(C)C(=O)C1=C(O)C(=O)N(Cc2ccccc2)C1c1ccccc1Cl (stereo not given),2%,-2,-11%[0.501 µM],35%,.,-12%
CC(C)(C)OC(=O)N[C@@H](Cc1ccccc1)c1nnc(S(=O)(=O)Cc2cccc(F)c2)o1,0%,0,35µM*,77%,-2,-7%
CN(Cc1cnn(C)c1)C(=O)CC1C(=O)NCCN1Cc1cccc(Oc2ccccc2)c1 (stereo not given),-21%,5,25µM*,8%,-5,-22%
Cc1ccc(CNC(=O)C2CCN(S(=O)(=O)Cc3ccccc3)CC2)cc1,5%,.,-39%[59 µM],57%,.,2%
CC(=O)C1=C(C)NC(SCC(N)=O)=C(C#N)C1c1ccco1 (stereo not given),?,2,?,33%,-29,-15%
SMILES,BAZ2B inh,Six1-Eya2 inh,G9a block,HP1b binding inh,CtBP-E1A inh,JMJD2A Tudor inh
CC1CCN(C(=S)Nc2ccc(F)cc2)CC1,2%,-15,21%[59 µM],19%,-13,-6%
CC(C)Cc1nn2c(=O)cc(COC(=O)c3cccc(NS(C)(=O)=O)c3)nc2s1,-2%,.,5%[59 µM],19%,.,-19%
COC(=O)c1cnn(-c2ccc(C(=O)Nc3cc(OC)c(OC)c(OC)c3)cc2)c1N,-10%,.,1%[59 µM],22%,.,-10%
CCOc1ccccc1N1CCN(C/C=C/c2ccc(N(C)C)cc2)CC1,5.6µM*,-77*,10µM*,25µM*,?,5.6µM*
O=C(c1cccc(Cl)c1)N1CCN(C2CCCCCC2)CC1,45µM*,-2,20µM*,25µM*,-3,7.9µM*
CCN(CC)CC(=O)Nc1ccc(C)cc1C(=O)c1ccccc1,1%,4,-1%[59 µM],9%,0,-14%
CC(=O)OCC#CCSc1nnc(-c2cccc(Br)c2)o1,56%,.,52%[59 µM],115%,.,64%
Cc1ccc(S(=O)(=O)Nc2nc3n(n2)C(c2ccc(F)cc2)C=C(c2ccccc2)N3)cc1 (stereo not given),-15%,.,?,31%,.,-7%
O=C(CCNS(=O)(=O)c1ccc(Br)cc1)NC1CCCCC1,11%,3,?,38%,0,1%
O=C(COc1ccc2oc3c(c2c1)CCCC3)Nc1ccc(Br)cc1,4%,.,?,21%,.,-14%
Cc1ccc(-n2nc3c(N4CCC(C(=O)NC5CCC(C)CC5)CC4)nnc(C)c3c2C)cc1 (stereo not given),-2%,.,-1%[59 µM],8%,.,-22%
Clc1ccccc1OCCCCN1CCCC1,?,7,?,?,1,3.2µM*
CC(NC(=O)c1c2c(nc3ccccc13)C(=O)N(C1CCCCC1)C2)c1ccccc1 (stereo not given),-19%,.,-3%[59 µM],-3%,.,-25%
CCOC(=O)N1CCN(C(=S)NC(=O)c2ccc(F)c(F)c2)CC1,-24%,1,45µM*,37%,-22,-9%
COc1ccc(C(=O)CC2(O)C(=O)N(CCc3ccccc3)c3ccc(Br)cc32)cc1OC (stereo not given),-19%,.,?,6%,.,-33%
O=S(=O)(c1ccc(-c2n[nH]c(=S)o2)cc1)N1CCCCC1,?,2,11µM*,?,-19,-17%

# Screening results deposited in PubChem BioAssay by National Center for Advancing Translational Sciences (NCATS).
